Screening data (PubChem BioAssay)
PLK1 PBD inh – inhibitors of human PLK1 polo-box domain binding; Plk1 PBD binding of FITC phosphopeptide, fluorescence polarization; Potency, µM, inactives show max response, negative = inhibition, actives largely listed as inhibitors; 2.8% of 360,000 active; note: potency is the fitted concentration of half-maximal effect; series mostly up to about 57 µM; % is set by controls: 0 for no effect and ±100 for the full control effect; nearly all actives have a fitted effect of over 65% in size
HP1b binding inh – inhibitors of HP1-beta chromodomain binding to methylated histone tails | P83916 | AlphaScreen HP1-beta / biotin-H3K9me3 peptide binding | 0.56% of 390,000 active | Potency, µM (doses to about 114 µM), inactives show at the top dose activity change, negative = inhibition, usual class: inhibitors; note: potency is the fitted concentration of half-maximal effect; nearly all actives have a fitted effect of over 70% in size
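AlphaScreen: HP1-beta (50 nM) preformed 30 min with biotin-H3(1-18)K9me3 peptide (50 nM) in PBS pH 7.4, 0.01% Tween-20. Compound added for 30 min at RT, then streptavidin donor/nickel chelate acceptor beads (10 ug/mL) for 30 min.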
BAZ2B inh – inhibitors of human BAZ2B bromodomain | 4.4% of 360,000 active | AlphaScreen BAZ2B-H3K14Ac peptide displacement | AID 504333 | Potency, µM (series often up to 114 µM), for the others: at the top dose activity change, negative = inhibition, usual class: inhibitors; note: potency is the fitted concentration of half-maximal effect; % is set by controls: 0 for no effect and ±100 for the full control effect; nearly all actives have a fitted effect of over 60% in size
Target sequence (Q9UIF8 whole entry, looked up): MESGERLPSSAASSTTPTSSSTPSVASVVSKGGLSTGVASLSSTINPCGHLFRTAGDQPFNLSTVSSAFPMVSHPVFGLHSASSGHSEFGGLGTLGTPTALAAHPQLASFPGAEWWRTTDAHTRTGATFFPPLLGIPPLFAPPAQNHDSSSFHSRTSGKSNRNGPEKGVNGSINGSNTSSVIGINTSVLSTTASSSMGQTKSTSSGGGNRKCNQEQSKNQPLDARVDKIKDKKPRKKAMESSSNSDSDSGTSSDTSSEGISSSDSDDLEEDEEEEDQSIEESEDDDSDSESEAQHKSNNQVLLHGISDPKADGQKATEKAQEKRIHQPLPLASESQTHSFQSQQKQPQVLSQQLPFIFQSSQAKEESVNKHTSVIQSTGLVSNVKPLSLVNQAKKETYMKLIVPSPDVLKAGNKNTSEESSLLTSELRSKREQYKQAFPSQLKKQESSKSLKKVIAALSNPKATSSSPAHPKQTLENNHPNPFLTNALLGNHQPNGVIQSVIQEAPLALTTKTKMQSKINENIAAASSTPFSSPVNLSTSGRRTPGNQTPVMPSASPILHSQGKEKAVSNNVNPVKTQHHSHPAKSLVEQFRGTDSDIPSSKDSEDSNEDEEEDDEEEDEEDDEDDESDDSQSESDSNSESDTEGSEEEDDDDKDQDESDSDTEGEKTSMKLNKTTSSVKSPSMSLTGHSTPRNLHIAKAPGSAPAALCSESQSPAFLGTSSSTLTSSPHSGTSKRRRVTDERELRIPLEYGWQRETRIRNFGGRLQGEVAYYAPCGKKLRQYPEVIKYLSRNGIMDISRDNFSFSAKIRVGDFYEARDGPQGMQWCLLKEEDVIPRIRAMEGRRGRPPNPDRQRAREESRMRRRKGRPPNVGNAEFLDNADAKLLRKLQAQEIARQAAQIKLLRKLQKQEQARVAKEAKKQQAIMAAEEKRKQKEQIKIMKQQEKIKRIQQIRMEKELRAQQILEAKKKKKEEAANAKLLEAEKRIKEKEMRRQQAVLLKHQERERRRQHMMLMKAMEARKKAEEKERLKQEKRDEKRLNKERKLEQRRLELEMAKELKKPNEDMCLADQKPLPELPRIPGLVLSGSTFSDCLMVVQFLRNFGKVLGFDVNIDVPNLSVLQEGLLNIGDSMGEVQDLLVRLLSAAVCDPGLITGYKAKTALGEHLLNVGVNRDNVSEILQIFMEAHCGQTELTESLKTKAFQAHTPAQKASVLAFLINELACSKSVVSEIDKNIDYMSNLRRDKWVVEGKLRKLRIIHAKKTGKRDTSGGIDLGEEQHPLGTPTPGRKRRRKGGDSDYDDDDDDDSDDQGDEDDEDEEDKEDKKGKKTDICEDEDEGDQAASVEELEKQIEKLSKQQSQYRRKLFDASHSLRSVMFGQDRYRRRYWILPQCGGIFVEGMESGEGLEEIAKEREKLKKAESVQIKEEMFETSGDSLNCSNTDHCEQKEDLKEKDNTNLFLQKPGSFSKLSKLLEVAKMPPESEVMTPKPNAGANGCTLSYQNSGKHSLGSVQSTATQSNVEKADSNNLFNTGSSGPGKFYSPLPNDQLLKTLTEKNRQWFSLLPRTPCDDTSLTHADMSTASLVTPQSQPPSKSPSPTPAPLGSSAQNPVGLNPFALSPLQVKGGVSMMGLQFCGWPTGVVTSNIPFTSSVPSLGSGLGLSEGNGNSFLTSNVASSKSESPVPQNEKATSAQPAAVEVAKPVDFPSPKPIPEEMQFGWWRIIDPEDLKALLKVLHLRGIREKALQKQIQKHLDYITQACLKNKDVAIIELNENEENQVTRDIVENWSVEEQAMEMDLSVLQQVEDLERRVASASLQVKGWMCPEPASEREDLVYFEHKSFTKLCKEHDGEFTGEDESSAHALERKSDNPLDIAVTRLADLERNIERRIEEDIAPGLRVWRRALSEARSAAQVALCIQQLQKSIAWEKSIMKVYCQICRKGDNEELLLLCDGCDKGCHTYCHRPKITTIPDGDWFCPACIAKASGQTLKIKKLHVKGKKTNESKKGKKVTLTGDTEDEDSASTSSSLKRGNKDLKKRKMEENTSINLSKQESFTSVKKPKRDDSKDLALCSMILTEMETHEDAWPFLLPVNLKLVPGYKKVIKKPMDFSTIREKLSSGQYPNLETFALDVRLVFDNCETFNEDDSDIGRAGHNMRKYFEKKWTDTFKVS
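BAZ2B 50 nM plus b-H3(5-23)K14Ac 50 nM, PBS pH 7.4/0.01% Tween-20, 30 min RT; compound added (max 110 uM), 30 min RT; streptavidin donor/Ni-chelate acceptor beads 10 ug/mL final, 20 min dark; AlphaScreen read.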
PI5P4Ka inh – blocks human PI5P4K alpha kinase activity; AID 652105; PI5P4Kalpha enzyme, ADP-Glo luminescence, 60 min; active compounds read low; max response, %; 1.2% of 330,000 active; active = max response of -50% or lower; inconclusive = between -30% and -50%; inactive = -30% or higher; note: value at the top dose of about 77 µM; % is set by controls: 0 for no effect and ±100 for the full control effect
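Controls without substrate or without enzyme flank wells where PI5P4Kalpha converts substrate using 5 microM ATP (final). Incubation lasts 60 minutes at room temperature; ADP formed is read by ADP-Glo luminescence.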
G9a inh – G9a (human) methyltransferase inhibition; Potency, µM (series often up to 102 µM), without a hit: at the highest dose activity, negative = inhibition, hits mostly inhibitors; G9a H3K9 monomethylation, AlphaScreen, 2 h; 8.8% of 350,000 active; AID 504332; Q96KQ7; note: potency is the fitted concentration of half-maximal effect; % is set by controls: 0 for no effect and ±100 for the full control effect; nearly all actives have a fitted effect of over 75% in size
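Readings reflect AlphaScreen signal from monomethyl-H3K9 antibody detection. HMT at 20 nM; substrate b-H3K9 500 nM; cofactor SAM 20 uM; 2 h RT reaction; compounds tested as titrations in qHTS with 15 min preincubation.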
JMJD2A Tudor – inhibitors of human JMJD2A Tudor domain | O75164 | AlphaScreen JMJD2A-Tudor / H3K4me3 peptide binding | Potency, µM (titrated, usually from 114 µM), inactives show at the highest dose activity change, negative = inhibition, most hits filed as inhibitors | 4.4% of 390,000 active; note: potency is the fitted concentration of half-maximal effect; % is set by controls: 0 for no effect and ±100 for the full control effect; nearly all actives have a fitted effect of over 50% in size
* hit, by the source's call; [ ] = remark or other dose. An excerpt weighted towards active compounds, which were near 12% of everything screened. Unless noted, calls come from the whole dose curve; as a rule, active = well fitted curve in the direction sought with a large enough effect; inconclusive = small, poorly fitted or top-dose-only effect, or another doubt; inactive = no such curve, though single readings can be large; an effect the other way counts as inactive or inconclusive.

For O=C(CSc1nnc(Nc2ccccc2F)s1)Nc1cccc(S(=O)(=O)N2CCCCC2)c1 the results were PLK1 PBD inh -15%, HP1b binding inh 7%, BAZ2B inh -10%, PI5P4Ka inh -16, G9a inh 3.2µM* and JMJD2A Tudor inconclusive.
For COc1ccc(S(=O)(=O)N2CCC(NC(=O)c3cccnc3)CC2)cc1 the results were PLK1 PBD inh -9%, HP1b binding inh -12%, BAZ2B inh 18%, PI5P4Ka inh 1, G9a inh -19% and JMJD2A Tudor -27%.
`COc1ccc(C(=S)N2CCOCC2)cc1OC(=O)c1cc(OC)c(OC)c(OC)c1` gave PLK1 PBD inh 27µM*, HP1b binding inh inconclusive, BAZ2B inh inconclusive, PI5P4Ka inh -8, G9a inh 7.9µM* and JMJD2A Tudor inconclusive.
Screening COCCCNC(=O)c1ccc(Cn2c(=O)c3ccccc3n(CC(=O)Nc3c(C)cccc3C)c2=O)cc1 returned HP1b binding inh 31%, BAZ2B inh -2%, G9a inh 0%[59 µM] and JMJD2A Tudor -5%.
Screening CCOc1ccc(-c2cccc(NS(=O)(=O)c3cc([N+](=O)[O-])ccc3Cl)c2)nn1 returned PLK1 PBD inh -14%, HP1b binding inh -12%, BAZ2B inh inconclusive, PI5P4Ka inh -17, G9a inh 50µM* and JMJD2A Tudor -36%.
Screening Cc1ccc(N=CNc2ccc(C)cc2C)c(C)c1 returned PLK1 PBD inh 1%, HP1b binding inh 18%, BAZ2B inh -22%, PI5P4Ka inh 0, G9a inh 20% and JMJD2A Tudor -9%.
O=[N+]([O-])c1cc(Br)c2nsnc2c1N1CCOCC1 was read as PLK1 PBD inh 2%, HP1b binding inh 20µM*, BAZ2B inh 32µM*, PI5P4Ka inh -4 and JMJD2A Tudor 40µM*.
Screening CC1Cc2cc(/C=C3/SC(=S)NC3=O)ccc2O1 (stereo not drawn) returned PLK1 PBD inh inconclusive, HP1b binding inh -11%, BAZ2B inh -36%, PI5P4Ka inh -94*, G9a inh inconclusive and JMJD2A Tudor inconclusive.
Screening COCCn1c(SCC(=O)Nc2ccc3c(c2)OCCO3)nnc1C(C)C returned PLK1 PBD inh -24%, HP1b binding inh 21%, BAZ2B inh -1%, PI5P4Ka inh 4, G9a inh 14% and JMJD2A Tudor -20%.
CCOC(=O)c1c(C)[nH]c(N=Nc2ccc(OC)cc2)c1C was read as PLK1 PBD inh -20%, HP1b binding inh inconclusive, BAZ2B inh 40µM*, PI5P4Ka inh 16, G9a inh 28µM* and JMJD2A Tudor 56µM*.
For CCOC(=O)N1CCN(c2ccc(O)cc2)CC1 the results were PLK1 PBD inh 2%, HP1b binding inh -69%, BAZ2B inh 8%, PI5P4Ka inh -6, G9a inh 2.8µM* and JMJD2A Tudor 35µM*.
O=C(O)c1cccc(Nc2nc(-c3cccnc3)nc3ccccc23)c1 was read as PLK1 PBD inh -6%, HP1b binding inh 37%, BAZ2B inh inconclusive, PI5P4Ka inh 4, G9a inh inconclusive and JMJD2A Tudor inconclusive.
`Cn1cc(C(c2ccccc2OCC(=O)O)c2cn(C)c3ccccc23)c2ccccc21` gave PLK1 PBD inh 3µM*, HP1b binding inh inconclusive, BAZ2B inh 50µM*, PI5P4Ka inh -53*, G9a inh -14% and JMJD2A Tudor 14µM*.
Screening O=C(Nc1ccc(Cl)cc1)c1ccc2c(c1)N(Cc1ccccc1)CCS2 returned HP1b binding inh 72%, BAZ2B inh 1%, G9a inh 11%[59 µM] and JMJD2A Tudor -2%.
`O=C1C(Nc2ccc(O)cc2)=C/C(=N/S(=O)(=O)c2cccs2)c2ccccc21` gave PLK1 PBD inh -2%, HP1b binding inh inconclusive, BAZ2B inh 7.9µM*, PI5P4Ka inh -16, G9a inh 11µM* and JMJD2A Tudor 20µM*.
`CCN(CC)c1ccc(S(=O)(=O)Nc2cc(Cl)ccc2Cl)cc1NC(=S)NC(=O)C1CCCC1` gave PLK1 PBD inh 9.5µM*, HP1b binding inh inconclusive, BAZ2B inh -10%, PI5P4Ka inh -21, G9a inh inconclusive and JMJD2A Tudor inconclusive.
`N#Cc1c(-c2ccco2)nc(SCC(=O)Nc2cccc(Cl)c2)[nH]c1=O` gave PLK1 PBD inh -7%, HP1b binding inh 14%, BAZ2B inh -12%, G9a inh 35µM* and JMJD2A Tudor inconclusive.
`COC(=O)c1ccc(C2C(C(=O)c3ccco3)=C(O)C(=O)N2c2cc(C)on2)cc1` (stereo not drawn) gave PLK1 PBD inh -6%, HP1b binding inh 20%, BAZ2B inh -39%, PI5P4Ka inh -3, G9a inh inconclusive and JMJD2A Tudor inconclusive.
O=C(/C=C/c1ccco1)NC(=S)Nc1ccc(C(=O)O)cc1 was read as PLK1 PBD inh inconclusive, HP1b binding inh 71µM*, BAZ2B inh 32µM*, PI5P4Ka inh -79*, G9a inh 10µM* and JMJD2A Tudor 35µM*.
Screening O=C(O)CCCCCN1C(=O)C(O)=C(C(=O)/C=C/c2ccccc2)C1c1cccc([N+](=O)[O-])c1 (stereo not drawn) returned PLK1 PBD inh -4%, HP1b binding inh 27%, BAZ2B inh inconclusive, PI5P4Ka inh -3, G9a inh 45µM* and JMJD2A Tudor -17%.
Screening CCNC(=O)C1CCN(c2nnc(C)c3c(C)n(-c4ccc(OC)cc4)nc23)CC1 returned HP1b binding inh 38%, BAZ2B inh 2%, G9a inh 7%[59 µM] and JMJD2A Tudor 0%.
For CC(C)C(Nc1ccc(C(F)(F)F)cc1[N+](=O)[O-])C(=O)O (stereo not drawn) the results were PLK1 PBD inh -15%, HP1b binding inh 33%, PI5P4Ka inh 0, G9a inh inconclusive and JMJD2A Tudor -6%.
Screening O=C(NCc1ccccc1Cl)c1csc([C@@H]2O[C@H](CO)[C@H](O)[C@H](O)[C@H]2O)n1 returned PLK1 PBD inh 1% and PI5P4Ka inh -8.
CC(C)c1nc(NCc2ccccc2)c(C#N)c2c1CCCC2 was read as PLK1 PBD inh inconclusive, HP1b binding inh 16%, BAZ2B inh -3%, PI5P4Ka inh 2, G9a inh 25% and JMJD2A Tudor 6%[11.4 µM].
For O=S(=O)([O-])C(c1ccccc1)[n+]1ccccc1 (stereo not drawn) the results were PLK1 PBD inh -11%, HP1b binding inh 38%, BAZ2B inh 0%, PI5P4Ka inh 1, G9a inh inconclusive and JMJD2A Tudor -8%.
`CC(C)C(=O)Nc1cccc(-c2cnc3ccccc3n2)c1` gave PLK1 PBD inh -7%, HP1b binding inh 13%, BAZ2B inh -3%, G9a inh 1% and JMJD2A Tudor -11%.
